Results reported in PubChem BioAssay (NCI).
Compounds without any hit were thinned out: in the full panel of roughly 83,000, 20% have a hit.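 Single-dose data. Exposure time 48 hours. Values below 10 considered active.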

How the values were obtained:
Experiment in all cases: NCI-60 one-dose screen, 48 h (100 = growth as untreated, 0 = no growth, -100 = all killed)
Settings in all cases: 10 µM unless noted
NCI-H23 lung = system: NCI-H23 lung
NCI-H226 lung = system: NCI-H226 lung
NCI-H322M lung = system: NCI-H322M lung
HOP-62 NSCLC = system: HOP-62 NSCLC
NCI-H460 lung = system: NCI-H460 lung
HOP-92 NSCLC = system: HOP-92 NSCLC
NCI-H522 lung = system: NCI-H522 lung
A549/ATCC NSCLC = system: A549/ATCC NSCLC
786-0 renal = system: 786-0 renal
COLO 205 colon = system: COLO 205 colon
DU-145 prostate = system: DU-145 prostate
K-562 leukemia = system: K-562 leukemia
MALME-3M melanoma = system: MALME-3M melanoma
MDA-MB-231 breast = system: MDA-MB-231 breast
RXF 393 renal = system: RXF 393 renal
SF-268 CNS = system: SF-268 CNS
SF-295 CNS = system: SF-295 CNS
SF-539 CNS = system: SF-539 CNS
M14 melanoma = system: M14 melanoma

Measured: growth

CCCCOc1nc2c(C)cccc2cc1C1CNC(=O)c2ccccc2N1 (configuration not stated)
inactive: NCI-H23 lung 80% | NCI-H226 lung 89% | NCI-H322M lung 105% | HOP-62 NSCLC 56.2% | NCI-H460 lung 56.2% | HOP-92 NSCLC 62.6% | NCI-H522 lung 44.8% | A549/ATCC NSCLC 60.1% | 786-0 renal 46.2% | COLO 205 colon 90.8% | DU-145 prostate 86% | K-562 leukemia 19% | MALME-3M melanoma 86.1% | MDA-MB-231 breast 65.3% | RXF 393 renal 78.3% | SF-268 CNS 66.9% | SF-295 CNS 52.5% | SF-539 CNS 68.3% | M14 melanoma 54.7%

CCc1c(C(=O)Nc2ccc3ccccc3c2)[nH]c(C)c1C(C)=O
inactive: NCI-H23 lung 85.8% | NCI-H226 lung 95.7% | NCI-H322M lung 98.9% | HOP-62 NSCLC 96.1% | NCI-H460 lung 101% | HOP-92 NSCLC 92.3% | NCI-H522 lung 68.7% | A549/ATCC NSCLC 89.6% | 786-0 renal 104% | COLO 205 colon 111% | DU-145 prostate 107% | K-562 leukemia 81.2% | MALME-3M melanoma 95.7% | MDA-MB-231 breast 93.3% | RXF 393 renal 96.7% | SF-268 CNS 110% | SF-295 CNS 102% | SF-539 CNS 96.2% | M14 melanoma 93.8%

O=C(O)c1ccc(-n2cc(CNc3ccc(C(F)(F)F)cc3)c(-c3ccccc3)n2)cc1
inactive: NCI-H23 lung 91.6% | NCI-H226 lung 104% | NCI-H322M lung 101% | HOP-62 NSCLC 90.5% | NCI-H460 lung 94.3% | HOP-92 NSCLC 83.8% | NCI-H522 lung 94.3% | A549/ATCC NSCLC 72.5% | 786-0 renal 99.1% | COLO 205 colon 107% | DU-145 prostate 95.9% | K-562 leukemia 80.6% | MALME-3M melanoma 91.3% | MDA-MB-231 breast 102% | RXF 393 renal 99.4% | SF-268 CNS 91.4% | SF-295 CNS 75% | SF-539 CNS 99.9% | M14 melanoma 89%

CC(=O)Oc1cccc(OC(C)=O)c1OC(C)=O
inactive: NCI-H23 lung 111% | NCI-H226 lung 97.8% | NCI-H322M lung 99.7% | HOP-62 NSCLC 92.1% | NCI-H460 lung 110% | HOP-92 NSCLC 106% | NCI-H522 lung 75.2% | A549/ATCC NSCLC 72.6% | 786-0 renal 97.7% | COLO 205 colon 107% | DU-145 prostate 108% | K-562 leukemia 100% | MALME-3M melanoma 97.6% | MDA-MB-231 breast 98.9% | RXF 393 renal 99.5% | SF-268 CNS 105% | SF-295 CNS 99.2% | SF-539 CNS 99.5% | M14 melanoma 95.3%

COc1ccc(/C=C(\C#N)c2ccc([N+](=O)[O-])cc2)c2ccccc12
inactive: NCI-H23 lung 65.3% | NCI-H226 lung 16.1% | NCI-H322M lung 51.6% | HOP-62 NSCLC 27.1% | NCI-H460 lung 64.6% | HOP-92 NSCLC 50.1% | NCI-H522 lung 34% | A549/ATCC NSCLC 48.7% | 786-0 renal 34.5% | COLO 205 colon 81.4% | DU-145 prostate 60.9% | K-562 leukemia 44.7% | MALME-3M melanoma 14.6% | MDA-MB-231 breast 45% | RXF 393 renal 58.3% | SF-268 CNS 39.8% | SF-295 CNS 70.7% | SF-539 CNS 49.4% | M14 melanoma 65.7%

Nc1nn2cc(-c3ccc(Cl)s3)nc2c2ccccc12
inactive: NCI-H23 lung 102% | NCI-H226 lung 94.8% | NCI-H322M lung 96.7% | HOP-62 NSCLC 76.4% | NCI-H460 lung 86.8% | HOP-92 NSCLC 67% | NCI-H522 lung 78.5% | A549/ATCC NSCLC 83.9% | 786-0 renal 104% | COLO 205 colon 95.2% | DU-145 prostate 99% | K-562 leukemia 85.3% | MALME-3M melanoma 101% | MDA-MB-231 breast 68.9% | RXF 393 renal 133% | SF-268 CNS 94.1% | SF-295 CNS 93.7% | SF-539 CNS 81.7% | M14 melanoma 97%

C=CCc1cc(Cl)cc2c(OC(C)=O)c(C(C)=O)c(-c3ccccc3)nc12
inactive: NCI-H23 lung 91.8% | NCI-H226 lung 103% | NCI-H322M lung 106% | HOP-62 NSCLC 89.2% | NCI-H460 lung 106% | HOP-92 NSCLC 105% | NCI-H522 lung 96.4% | A549/ATCC NSCLC 102% | 786-0 renal 107% | COLO 205 colon 108% | DU-145 prostate 112% | K-562 leukemia 109% | MALME-3M melanoma 104% | MDA-MB-231 breast 90.7% | RXF 393 renal 130% | SF-268 CNS 109% | SF-295 CNS 114% | SF-539 CNS 110% | M14 melanoma 104%

COC(=O)c1ccc(C)cc1
inactive: NCI-H23 lung 97.5% | NCI-H226 lung 106% | NCI-H322M lung 113% | HOP-62 NSCLC 107% | NCI-H460 lung 106% | HOP-92 NSCLC 100% | NCI-H522 lung 97.5% | A549/ATCC NSCLC 103% | 786-0 renal 103% | COLO 205 colon 106% | DU-145 prostate 103% | K-562 leukemia 102% | MALME-3M melanoma 108% | MDA-MB-231 breast 107% | RXF 393 renal 106% | SF-268 CNS 97.9% | SF-295 CNS 102% | SF-539 CNS 103% | M14 melanoma 116%
